Screening data from PubChem BioAssay.
LASV entry inh: qHTS for Inhibitors of binding or entry into cells for Lassa Virus; hit rate 1.2% among 300,000; Potency, µM (highest dose often 37.9 µM), for the others: top-dose activity change, negative = inhibition, actives largely listed as inhibitors; Lassa virus pseudotype entry inhibition, cell reporter; AID 540256, 2011; calls by dose curve; tested in HEK293 cells; further: potency means the concentration at half of the fitted maximal effect; nearly all actives have a fitted effect of over 50% in size
MARV entry inh: qHTS for inhibitors of binding or entry into cells for Marburg Virus; AID 540276, 2011; hit rate 1.8% among 300,000; Potency, µM (titrated, usually from 37.8 µM), inactives show at the highest dose activity change, negative = inhibition, usual class: inhibitors; Marburg virus pseudotyped entry inhibition, cell reporter; calls by dose curve; tested in HEK293 cells; further: potency means the concentration at half of the fitted maximal effect
Vaccinia mCherry: qHTS for Stage-Specific Inhibitors of Vaccinia Orthopoxvirus: mCherry Reporter Primary qHTS. hit rate 0.63% among 310,000. Potency, µM (doses to about 36.5 µM), inactives show top-dose activity change, negative = inhibition, hits mostly inhibitors. AID 720579, 2013. Vaccinia virus mCherry reporter infection, fluorescence; calls by dose curve; tested in A549 cells; further: potency means the concentration at half of the fitted maximal effect; nearly all actives have a fitted effect of over 35% in size
VACV Venus inh: qHTS for Stage-Specific Inhibitors of Vaccinia Orthopoxvirus: Venus Reporter Primary qHTS; Vaccinia virus Venus reporter expression, fluorescence; Potency, µM (doses to about 36.5 µM), without a hit: at the top dose activity change, negative = inhibition, most hits filed as inhibitors; hit rate 0.46% among 330,000; calls by dose curve; tested in A549 cells; further: potency means the concentration at half of the fitted maximal effect; nearly all actives have a fitted effect of over 30% in size
FMDV antiviral: High Throughput Screening for Foot and Mouth Disease Virus Antivirals. FMDV antiviral cell-based qHTS. Potency, µM (highest dose often 57.9 µM), inactives show at the highest dose activity change, negative = inhibition, most hits filed as inhibitors. hit rate 1.2% among 410,000. AID 1159524, 2015; calls by dose curve; tested in HEK293T cells; further: read-out not given here; potency means the concentration at half of the fitted maximal effect; nearly all actives have a fitted effect of over 45% in size
HCMV inh: qHTS Assay for inhibitors of the human cytomegalovirus (HCMV) | AID 1259415, 2018 | activity change, negative = inhibition, % at 57.5 µM | HFF cells, HCMV-luciferase reporter, 72 h; hits give low values | hit rate 4.5% among 410,000; in the data active means activity change below about -60%; inconclusive means no clear call, values can overlap the other calls; inactive means above about -39%
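Compounds were evaluated in HFFs infected with an HCMV luciferase reporter virus (MOI 1 PFU/cell). Luciferase in lysates collected 72 h post infection served as the replication measure.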
Starred values were filed as active, the others as inactive; i = inactive; ? = inconclusive; . = not tested or not shown; [ ] = dose if it differs, or a comment. Compounds with a hit are over-represented: about 6.5% of the library has one in this group of screens. On the % scale 0 is the no-effect control and ±100 the full control effect.

SMILES | LASV entry inh | MARV entry inh | Vaccinia mCherry | VACV Venus inh | FMDV antiviral | HCMV inh
COc1ccc2c3c([nH]c2c1)[C@H](CO)N(C(=O)c1cccnc1)CC31CN(C(=O)c2cccnc2)C1 | . | . | . | . | . | -2
C=CCn1c(N/N=C/c2ccc(O)cc2)nc2ccccc2c1=O | . | . | . | . | 37% | -65*
Cc1cccc(N(Cc2cc3ccccc3[nH]c2=O)C(=O)c2cccc(Cl)c2)c1 | -4%[46.1 µM] | ? | -16% | -15% | -14% | -8
CCOC(=O)c1ccc(NC(=O)Cn2ncc(Cl)c(Cl)c2=O)cc1 | ? | 3.2µM* | ? | ? | 40µM* | -100*
Cc1onc(-c2ccccc2Cl)c1C(=O)OCC(=O)N1CCC(C)CC1 | . | . | . | . | 42% | -10
NC1(C(=O)O)CCCCC1 | 5% | ? | . | . | . | .
C=C[C@@]1(C)CC[C@H](O)[C@H]2C(=O)CCC[C@H]21 | . | -28%[14.2 µM] | . | . | . | .
CCCCCCOc1ccc(C2C(=O)N(C3CCCCC3)CC(=O)N2C2CCCCC2)cc1 (configuration not stated) | 22%[46.1 µM] | . | -19% | -10% | -11% | -3
COc1cc(CNc2ccc(O)cc2)cc(Br)c1OCc1ccccc1F | ? | ? | -2% | -1% | ? | .
C/C(=N/NC(=O)c1cccs1)c1ccc(NC(=O)COc2ccc(Cl)cc2Cl)cc1 | 13µM* | ? | i | -13% | 4% | -33
Cc1nc2c(OCc3ccc(OC(F)F)cc3)cccn2c1N(C)C(=O)CCC1CCCC1 | . | . | -3% | -15% | 25µM* | -23
COc1ccc(S(=O)(=O)N2CCCCC2c2cc(C(=O)NCc3ccccc3)no2)cc1 (configuration not stated) | . | . | i | -6% | 1% | -62*
CC1CCN(S(=O)(=O)c2cc(C(=O)N3CCN(c4ccccc4)CC3)ccc2Br)CC1 | . | . | -26% | ? | -19% | -76*
CCn1nnnc1NC(=O)c1cccc(OC)c1 | . | ? | 0% | -4% | 48% | 146
CCn1c(CCNC(=O)c2cccs2)nnc1SCC(=O)Nc1cccc(Cl)c1 | 6% | -28% | . | . | -10% | 2
COc1ccc(CC(N)c2csc(NC(=O)Nc3cccc(C(F)(F)F)c3)n2)cc1 (configuration not stated) | . | . | ? | 14µM* | -15% | -39
COc1ccccc1Oc1cc(C#N)c(C#N)cc1-n1nnc2ccccc21 | ? | ? | -25% | -22% | ? | -92*
Cc1ccc2c(c1)c(/C=C/c1cc[n+](C)cc1)c(C)n2C | . | . | -23% | i | ? | -98*
CC(C)c1c(C(=O)N(C)Cc2cccc3ncccc23)cnn1-c1nccc(-c2ccccc2F)n1 | . | . | ? | ? | 13µM* | .
Cc1ccc(S(=O)(=O)NCc2ccc(C(=O)N3CCN(c4ccccn4)CC3)cc2)cc1 | -24% | ? | -26% | -25% | ? | -26
CCCNC(=O)c1ccc2c(=O)c(O)c(-c3ccc(C)cc3)[nH]c2c1 | . | . | 13µM* | ? | -23% | -30
OC(COc1ccc(CNCCc2ccccc2F)cc1)CN1CCCCC1 (configuration not stated) | ? | 2.3µM* | . | . | -10% | -33
Cc1cc(C)cc(NC(=O)C2C3C=CC4(O3)C2C(=O)N(CCCN2CCCC2)C4C(=O)NC2CCCC(C)C2C)c1 (configuration not stated) | 12% | -30%[46.1 µM] | i | -6% | -16% | -2
COc1ccc(Nc2ncc3c(n2)CC(c2ccccc2)CC3=O)cc1 (configuration not stated) | 0.92µM* | 3% | . | . | -16% | -10
CC(=O)c1cccc(-c2ccnc3c2CC(C(=O)Nc2cccnc2)O3)c1 (configuration not stated) | . | . | -2% | -17% | -19% | -15
CCOC(=O)C1=C(N)n2c(s/c(=C/c3ccco3)c2=O)=C(C(=O)OCC)C1c1ccco1 (configuration not stated) | . | -18% | . | . | . | .
O=C(CSc1nc2ccccc2c(=O)n1Cc1ccco1)c1ccccc1 | ? | -7% | -3% | -13% | -18% | -69*
CCOC(=O)c1ccc(NC(=O)C2CCCN(c3ncnc4onc(C)c34)C2)cc1 (configuration not stated) | ? | . | -24% | -29% | 0% | -75*
CCCCCCCCCCCCCCCCCCN(CCCCCCCCCCCCCCCCCC)c1ccc(/C=C/c2ccc(C=O)cc2)cc1 | . | . | i | -15% | . | .
